Each compound was assayed on RIVA (assay: growth inhibition by drug plus 177Lu-lilotomab satetraxetan (1 - RLU/untreated control) (fraction); higher = stronger inhibition). Conditions: 100 nM; time (day): 4; 177Lu-lilotomab satetraxetan 0.5 ug/ml.
Summary of the method: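 With or without 18 h pretreatment by a radiolabelled anti-CD37 antibody conjugate (~600 MBq/mg; 0.5 µg/ml RIVA, 1 µg/ml U-2932), RIVA and U-2932 cells were washed and plated at 3,000 cells/well. Pre-printed compound doses were 10/100 nM for RIVA and 10/1,000 nM for U-2932. Growth inhibition uses RealTime-Glo RLU relative to the untreated no-drug wells. The calculation is 1 − RLU/mean of 48 such wells per plate, with reads daily from day 3 after 1 h at 37°C.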
For `CNCc1ccc(-c2[nH]c3cc(F)cc4c3c2CCNC4=O)cc1`, the “growth inhibition by drug plus 177Lu-lilotomab satetraxetan” value (from here on “growth inhibition”) was 0.54. `O=C(O)c1ccc(-c2c[nH]c3ncc(-c4ccccc4)cc23)cc1C1CCCC1` was tested, and the “growth inhibition” value was 0.471. In the case of `CC(=O)c1c(C)c2cnc(Nc3ccc(N4CCNCC4)cn3)nc2n(C2CCCC2)c1=O`, the “growth inhibition” value is reported as 0.427. With `CCN(CC)CCCCNc1ncc2cc(-c3cc(OC)cc(OC)c3)c(NC(=O)NC(C)(C)C)nc2n1` the “growth inhibition” value was 0.447. With `CCC(C)(C)C(=O)O[C@H]1C[C@@H](C)C=C2C=C[C@H](C)[C@H](CC[C@@H]3C[C@@H](O)CC(=O)O3)[C@H]21` [Simvastatin (Zocor)] the “growth inhibition” value was 0.494. `CC[C@H](Nc1ncnc2[nH]cnc12)c1nc2cccc(F)c2c(=O)n1-c1ccccc1` was tested, and the “growth inhibition” value was 0.541. With `CC(C=CC(=O)NO)=CC(C)C(=O)c1ccc(N(C)C)cc1` (stereo not drawn) [Trichostatin A (TSA)] the “growth inhibition” value was 0.798. `COc1ccc2c3n(c(=NC(=O)c4cccnc4)nc2c1OC)CCN3` was tested, and the “growth inhibition” value was 0.53. In the case of `NC(=O)c1ccc(-c2nc(-c3ccccn3)c(-c3ccc4c(c3)OCO4)[nH]2)cc1`, the “growth inhibition” value is reported as 0.521. For `CNC(=O)c1cc(Oc2ccc(NC(=O)Nc3ccc(Cl)c(C(F)(F)F)c3)c(F)c2)ccn1` [Regorafenib (BAY 73-4506)], the “growth inhibition” value was 0.581. For `Cc1cnc(Nc2ccc(OCCN3CCCC3)cc2)nc1Nc1cccc(S(=O)(=O)NC(C)(C)C)c1`, the “growth inhibition” value was 0.275. With `CCOc1ccc(Nc2nc(-c3c(C)nc4ccccn34)cs2)cc1` the “growth inhibition” value was 0.965. In the case of `CC(C)C[C@H](NC(=O)[C@H](Cc1ccccc1)NC(=O)c1cnccn1)B(O)O` [Bortezomib (Velcade)], the “growth inhibition” value is reported as 0.989.

Reference: the supplement of paper PMC6897291
